This note sets out measurements from PubChem BioAssay AID1494157 (National Center for Advancing Translational Sciences (NCATS), 2020).

Inconclusive results are not listed. Calls of active or inactive are those of the source. The call rests on the fitted dose curve.

This assay is described as follows: Confirmatory qHTS for inhibitors of MERS-S pseudo-typed particle cell entry. Conditions: MERS-S pseudotyped particle entry, luciferase reporter; series mostly up to 57.1 µM. For orientation: Quantitative high-throughput screening tests each substance at several concentrations.
With `CN1CCC(=C2c3ccccc3C=Cc3ccccc32)CC1`, the Potency is 19.2 µM (active).

Take `CNC(=O)c1cc(Oc2ccc(NC(=O)Nc3ccc(Cl)c(C(F)(F)F)c3)c(F)c2)ccn1`: the Potency is 15.2 µM (active).

In the case of `COc1cc(NS(C)(=O)=O)ccc1Nc1c2ccccc2nc2ccccc12`, the Potency is 1.36 µM (active).

For `COc1cccc2c1C(=O)c1c(O)c3c(c(O)c1C2=O)C[C@@](O)(C(C)=O)C[C@@H]3O[C@H]1C[C@H](N)[C@H](O)[C@H](C)O1`, the Potency is 3.83 µM (active).

Consider `C[C@@H](c1nc(-c2ccc(C#N)cc2)cs1)[C@](O)(Cn1cncn1)c1cc(F)ccc1F`, for which the Potency was 5.41 µM (active).

Consider `CN1CC[C@H](CN2c3ccccc3Sc3ccccc32)C1`, for which the Potency was 15.2 µM (active).

Turning to `Cc1c(N)nc(C(CC(N)=O)NCC(N)C(N)=O)nc1C(=O)NC(C(=O)NC(C)C(O)C(C)C(=O)NC(C(=O)NCCc1nc(-c2nc(C(=O)NCCCN[C@@H](C)c3ccccc3)cs2)cs1)C(C)O)C(O[C@@H]1O[C@@H](CO)[C@@H](O)[C@H](O)[C@@H]1O[C@H]1O[C@H](CO)[C@@H](O)[C@H](OC(N)=O)[C@@H]1O)c1cnc[nH]1` (some centres undefined), the Potency entry is “inactive”.

Consider `C[C@@H]1CCO[C@H]2Cn3cc(C(=O)NCc4ccc(F)cc4F)c(=O)c(O)c3C(=O)N12`, for which the Potency was 0.0043 µM (active).

Regarding `CCCCCCCCCCCCOCCOCCOCCOCCOCCOCCOCCOCCOCCO`, the Potency was 7.64 µM (active).

For the compound `CCCCc1oc2ccccc2c1C(=O)c1cc(I)c(OCCN(CC)CC)c(I)c1`, the Potency was 10.8 µM (active).

For `N=C(N)c1ccc(OCCCCCOc2ccc(C(=N)N)cc2)cc1`, the Potency was 12.1 µM (active).

As to `Cc1nn(C)c2c1C(c1ccccc1F)=NCC(=O)N2C`, the Potency is 10.8 µM (active).

For the compound `CC(=O)OCC1=C(C(=O)O)N2C(=O)[C@@H](NC(=O)Cc3cccs3)[C@H]2SC1`, the Potency result is “inactive”.

On to `CN1CCN(CCC=C2c3ccccc3Sc3ccc(S(=O)(=O)N(C)C)cc32)CC1`, for which the Potency was 6.07 µM (active).

Consider `O=C(Nc1ccc(Cl)cc1)Nc1ccc(Cl)c(C(F)(F)F)c1`, for which the Potency is 10.8 µM (active).

For the compound `COc1cc2nccc(Oc3ccc(NC(=O)C4(C(=O)Nc5ccc(F)cc5)CC4)cc3)c2cc1OC`, the Potency was 12.1 µM (active).

For `CC(C)C[C@H](NC(=O)[C@H](CCc1ccccc1)NC(=O)CN1CCOCC1)C(=O)N[C@@H](Cc1ccccc1)C(=O)N[C@@H](CC(C)C)C(=O)[C@@]1(C)CO1`, the Potency was 0.192 µM (active).

As to `CC(C)OC(=O)[C@H](C)N[P@](=O)(CO[C@H](C)Cn1cnc2c(N)ncnc21)Oc1ccccc1`, the Potency was 0.0152 µM (active).

`CN(C)CCC=C1c2ccccc2C(C)(C)c2ccccc21`: the Potency was 15.2 µM (active).

As for `CCCCCCCCCCCCCC[n+]1ccc(C)cc1`, the Potency was 2.41 µM (active).

With `CO[C@@]12[C@H](COC(N)=O)C3=C(C(=O)C(C)=C(N)C3=O)N1C[C@@H]1N[C@@H]12`, the Potency is 0.961 µM (active).

For `COc1cc([C@@H]2c3cc4c(cc3C(O[C@@H]3O[C@@H]5CO[C@@H](c6cccs6)OC5[C@H](O)[C@H]3O)C3COC(=O)[C@@H]32)OCO4)cc(OC)c1O` (some centres undefined), the Potency was 0.271 µM (active).

As for `CCCCCCCCCCCC[n+]1ccc2ccccc2c1`, the Potency is 1.36 µM (active).

For `CC(=O)[C@]1(O)Cc2c(O)c3c(c(O)c2[C@@H](O[C@H]2C[C@H](N)[C@H](O)[C@H](C)O2)C1)C(=O)c1ccccc1C3=O`, the Potency is 2.15 µM (active).

Turning to `Cc1ccc(NC(=O)c2ccc(CN3CCN(C)CC3)cc2)cc1Nc1nccc(-c2cccnc2)n1`, the Potency was 13.6 µM (active).

Turning to `C[n+]1c2cc(N)ccc2cc2ccc(N)cc21` (tested in a mixture with another compound), the Potency was 1.92 µM (active).

Take `COC(=O)C1=C(C)NC(C)=C(C(=O)OCC(C)C)C1c1ccccc1[N+](=O)[O-]` (centres undefined): the Potency was 19.2 µM (active).

On to `COc1cc(N)c(Cl)cc1C(=O)NC1CCN(CCCOc2ccc(F)cc2)CC1OC` (centres undefined), for which the Potency was 15.2 µM (active).

For `Oc1c(Cl)cc(Cl)c(Cl)c1Cc1c(O)c(Cl)cc(Cl)c1Cl`, the Potency is 0.857 µM (active).
